Reference: PubChem BioAssay AID504527 (The Scripps Research Institute Molecular Screening Center, 2011)
Activity calls are given as the source filed them.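 Rule for the calls: active = two or more serine hydrolases at least half inhibited, plus every target band half blocked in a general-probe test; inactive = under two enzymes half blocked, or any target band not.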

Test: broad serine hydrolase inhibition in proteome, late-stage follow-up, selectivity assay for PAFAH2 inhibitor project, fluorescence, gel-based ABPP, powder samples (AID 504527)
Conditions: BW5147 murine T-cell proteome, FP-Rh fluorescence, competitor FP-biotin, probe test compound; non-competed targets by FP-biotin, at 20 µM, stronger effect = lower value

Row | SMILES | count of non-competed proteins | outcome
1 | C#CCOCCOCCOCCN(Cc1ccccc1)C(=O)n1ncc(-c2ccccc2)n1 | 0 | active
2 | C#CCOCCOCCOCCN(Cc1ccccc1)C(=O)n1nc2cccnc2n1 | 3 | inactive
3 | C#CCOCCOCCOCCN(Cc1ccccc1)C(=O)n1nccn1 | 0 | active
